Screening results (PubChem)
Hits are enriched below; roughly 27% of the tested compounds scored in any of these assays.
PTK2B oligo ant – antagonists of human Pyk2 oligomerization. AID 1347419. z-score (the deposit names both 25 µM and 10 µM). actives 0.83% (n = 99,000). Q293 cells, Pyk2 FERM NanoBiT luminescence; active compounds read low. Q14289;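 active means Z-score of -3 or lower, scaled per plate to the spread of control and sample wells; inactive means z-score above -3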;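 further: negative z-score means lost luminescence so less FERM oligomerization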
Target sequence (Q14289 whole entry, looked up): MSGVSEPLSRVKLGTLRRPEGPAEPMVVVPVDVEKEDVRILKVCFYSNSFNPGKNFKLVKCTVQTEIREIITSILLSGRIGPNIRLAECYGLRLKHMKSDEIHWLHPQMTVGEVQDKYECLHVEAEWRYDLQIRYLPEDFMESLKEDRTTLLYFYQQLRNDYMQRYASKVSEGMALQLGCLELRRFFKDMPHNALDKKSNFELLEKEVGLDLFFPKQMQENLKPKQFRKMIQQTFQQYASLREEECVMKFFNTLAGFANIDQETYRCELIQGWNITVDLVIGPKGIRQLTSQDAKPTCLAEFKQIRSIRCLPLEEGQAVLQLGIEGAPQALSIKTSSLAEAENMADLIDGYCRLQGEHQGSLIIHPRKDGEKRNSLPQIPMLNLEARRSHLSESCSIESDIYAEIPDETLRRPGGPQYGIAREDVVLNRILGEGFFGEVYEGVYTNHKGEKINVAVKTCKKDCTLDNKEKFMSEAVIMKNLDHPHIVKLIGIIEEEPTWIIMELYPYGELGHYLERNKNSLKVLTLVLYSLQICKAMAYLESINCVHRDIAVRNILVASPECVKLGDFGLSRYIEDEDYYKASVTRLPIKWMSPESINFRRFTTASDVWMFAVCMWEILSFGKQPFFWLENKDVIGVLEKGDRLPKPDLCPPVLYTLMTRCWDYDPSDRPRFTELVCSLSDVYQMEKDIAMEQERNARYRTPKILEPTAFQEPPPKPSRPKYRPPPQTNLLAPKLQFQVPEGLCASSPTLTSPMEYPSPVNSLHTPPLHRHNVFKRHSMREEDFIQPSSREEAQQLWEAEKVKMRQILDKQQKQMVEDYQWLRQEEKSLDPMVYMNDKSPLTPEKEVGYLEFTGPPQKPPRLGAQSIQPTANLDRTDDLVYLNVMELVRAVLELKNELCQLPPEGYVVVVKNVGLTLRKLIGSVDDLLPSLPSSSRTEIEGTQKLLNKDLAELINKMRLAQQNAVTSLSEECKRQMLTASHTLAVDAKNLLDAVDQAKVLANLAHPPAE
Cav32 inh – blocks human Cav3.2 T-type calcium channel; actives 4% (n = 100,000); O95180; B-score at 10 µM; Cav3.2-expressing cells, Fluo-4 calcium fluorescence FDSS; active compounds read low; AID 449739;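 active means single-dose well whose peak fluorescence ratio is a statistical outlier from its plate by either plate-standardised score or position-corrected B-score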
CYP2C19 inhib – inhibitors of human CYP2C19; inhibition, % at 5 µM; actives 21% (n = 96,000); AID 778; CYP2C19 Supersomes, luciferin-H EGE luminescence, 30 min; P33261;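 active means CYP2C19 inhibition above a set limit at 5 µM in the primary screen, cut at about 50% in these data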
CYP2C9 act – CYP2C9 (human) activation; actives 1.4% (n = 96,000); activation factor at 5 µM; recombinant CYP2C9, luciferin-H conversion, luminescence; active compounds read high; factor 1 = untreated enzyme, 0 = blocked;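 active means activation factor of 2 or more for CYP2C9 at a 5 µM dose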
CYP2C9 inhib – inhibitors of human CYP2C9; P11712; CYP2C9 Supersomes, luciferin-H conversion, luminescence; inhibition, % at 5 µM; actives 20% (n = 96,000);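 active means blocking of liver enzyme CYP2C9 beyond about 50% at 5 µM, limit read from the data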
CYP2C19 activ – activators of human cytochrome P450 2C19. activation factor at 5 µM. recombinant CYP2C19, luciferin-H EGE luminescence; active compounds read high; 0 = fully inhibited enzyme, 1 = untreated enzyme. 96,000 tested, under 10 active. P33261;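 active means activation factor of at least 2 at 5 µM in the primary screen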
Large screens that a line does not name were inactive.

CCOc1ccccc1CNS(=O)(=O)c1ccc2c(c1)oc(=O)n2C	CYP2C19 inhib 77.9, CYP2C9 act 2.3 (no result: PTK2B oligo ant)
CCCSc1nnc(Sc2nnnn2-c2ccccc2)s1	none (no result: Cav32 inh)
Cc1cc(C)cc(OCC(=O)Nc2ccc(N3CCN(S(C)(=O)=O)CC3)cc2)c1	none
CC(=O)SC(C)CC(=O)NCc1ccccc1 (stereo unspecified)	none
CCc1cc2cccc(C)c2nc1SCC(=O)c1ccc(NC(C)=O)cc1	CYP2C9 inhib 80
Cc1cccc(NC(=O)CSc2nnc([C@@H](N)Cc3ccccc3)o2)c1C	CYP2C19 inhib 70
CC(C)=CCc1cc([C@@H]2CC(=O)c3ccc(O)c(CC=C(C)C)c3O2)ccc1O	none (no result: PTK2B oligo ant, CYP2C19 inhib, CYP2C9 act, CYP2C9 inhib, CYP2C19 activ)
COc1ccccc1OCC(=O)NCc1cccs1	CYP2C19 inhib 58.6
O=C(CSc1nnc(-c2ccccc2NC(=O)c2ccccc2)o1)OC1CCCCC1	none (no result: CYP2C19 inhib, CYP2C9 act, CYP2C9 inhib, CYP2C19 activ)
CC(C)(C)NC(=O)C(c1ccncc1)N(C(=O)c1csnn1)C1CC1 (stereo unspecified)	none
COc1cc(OC)cc(C(=O)Nc2cc(NC(=O)c3ccco3)ccc2OC)c1	none
OCCOCCn1c(C2CCCN2c2nc(-c3ccc(F)cc3)cs2)nc2cc(Cl)c(Cl)cc21 (stereo unspecified)	none (no result: PTK2B oligo ant, CYP2C19 inhib, CYP2C9 act, CYP2C9 inhib, CYP2C19 activ)
O=C(NC(c1ccccc1)c1ccccc1)C1CCCN(S(=O)(=O)c2cnc[nH]2)C1 (stereo unspecified)	CYP2C9 inhib 76.4 (no result: PTK2B oligo ant)
CC(=O)N1C(=O)C2(C(C#N)=C(N)Oc3cc(C)oc(=O)c32)c2ccccc21 (stereo unspecified)	CYP2C9 inhib 88
Cc1ccc(OCc2nnc(SCc3nc4ccccc4[nH]3)n2Cc2ccco2)cc1	Cav32 inh -8.45, CYP2C9 inhib 64.7
N#Cc1c(Nc2ccccc2)sc(C(=O)c2ccccc2)c1N	none
Cc1cccc(-n2c(CNC(=O)c3ccc(S(=O)(=O)N(C)C)cc3)nnc2SCC(=O)Nc2ccc(F)cc2)c1	none (no result: Cav32 inh, CYP2C19 inhib, CYP2C9 act, CYP2C9 inhib, CYP2C19 activ)
CCOC(=O)c1cc2c(nc1N)CC(C)(CC)OC2 (stereo unspecified)	CYP2C19 inhib 92
CCC(CC)c1nnc(NC(=O)C2COc3ccccc3O2)s1 (stereo unspecified)	Cav32 inh -3.9 (no result: CYP2C19 inhib, CYP2C9 act, CYP2C9 inhib, CYP2C19 activ)
O=S(=O)(c1ccc2c(c1)nc(COc1ccc(Cl)cc1)n2CC1CCCO1)N1CCOCC1 (stereo unspecified)	none
CN(CCOCCOc1ccc2ccccc2c1)Cc1ccccc1	none
CC(=O)c1sc(NC(=O)C2(F)C(F)(F)C(F)(F)C(F)(F)C(F)(F)C2(F)F)nc1C	Cav32 inh -4.01, CYP2C9 inhib 84.8
O=C(CNC(=O)c1cccs1)NCCN1CCN(c2ccccc2F)CC1	none (no result: Cav32 inh)
Cc1cc(C)c2cc(CN(Cc3ccco3)C(=O)NCc3ccccc3)c(=O)[nH]c2c1	Cav32 inh -7.1, CYP2C9 inhib 55.4
Cc1nnc(C)c2c(C)n(Cc3ccc4c(c3)OCO4)c(C)c12	none
Cc1cccc(C)c1NC(=O)C(=O)NCCOc1ccc(Cl)cc1	Cav32 inh -3.61
Cc1[nH]c2ccccc2c1/C=C(\C#N)S(=O)(=O)c1ccccc1	CYP2C9 inhib 67
CCCCCOC(=O)Cn1c(N2CCCCCC2)nc2c1c(=O)[nH]c(=O)n2C	none
COCCCNc1nc2c(c(=O)[nH]c(=O)n2C)n1CCCc1ccccc1	CYP2C19 inhib 70
Cc1c2cnn(CC(=O)Nc3cccc(C(F)(F)F)c3)c(=O)c2c(C)n1Cc1ccccc1F	none (no result: Cav32 inh, CYP2C19 inhib, CYP2C9 act, CYP2C9 inhib, CYP2C19 activ)
O=C(Cn1nnc(-c2ccc(Cl)cc2)n1)NCCC1=CCCCC1	CYP2C19 inhib 52.5
COC(=O)C1N[C@@H]([C@@H](NC(=O)COc2ccccc2)C(=O)NCc2ccccc2)SC1(C)C (stereo partly specified)	none (no result: PTK2B oligo ant, CYP2C19 inhib, CYP2C9 act, CYP2C9 inhib, CYP2C19 activ)
CCN1CCN(C(=O)C2c3cc(OC)c(OC)cc3C(=O)N(C)C2c2ccc(SC)cc2)CC1 (stereo unspecified)	none (no result: CYP2C19 inhib, CYP2C9 act, CYP2C9 inhib, CYP2C19 activ)
Cc1nnc(NC(=O)C2CCCN(S(=O)(=O)c3ccccc3C(F)(F)F)C2)s1 (stereo unspecified)	CYP2C19 inhib 51, CYP2C9 inhib 62
CC/C=C\[C@H](O)[C@H](O)C1=C(C)C(=O)[C@]2(O1)C(=O)N[C@@](OC)(C(=O)c1ccccc1)C2O (stereo partly specified)	none (no result: PTK2B oligo ant, CYP2C19 inhib, CYP2C9 act, CYP2C9 inhib, CYP2C19 activ)
O=C(CN1NS(=O)(=O)c2ccccc2C1=O)Nc1ccccc1OC(F)F	none
O=C(NCc1ccco1)c1sc(=S)n2c1[nH]c(=O)c1ccccc12	CYP2C9 inhib 99
O=C(Nc1cccc(-c2nnc(-c3ccco3)o2)c1)C(c1ccccc1)c1ccccc1	CYP2C19 inhib 83.4, CYP2C9 inhib 97.8
CCN(CC)C(=O)CSc1nc2ccccc2c(=O)n1CCC(=O)NCc1ccc(F)cc1	CYP2C19 inhib 57.0, CYP2C9 inhib 91.6
CC(NC(=O)c1cc(-c2cccs2)on1)c1ccccc1 (stereo unspecified)	none
CCc1ccc2[nH]c3nc(SCc4nnc(-c5ccc(C)cc5)o4)nnc3c2c1	none (no result: CYP2C19 inhib, CYP2C9 act, CYP2C9 inhib, CYP2C19 activ)
CCc1c(C)sc(NC(=O)c2cc(-c3ccc(OC)c(OC)c3)on2)c1C#N	none
O=C(O)C1CC(=O)N(CCc2c[nH]c3ccccc23)C1 (stereo unspecified)	none
CCNc1nc(SCc2ccccc2)nc(N2CCOCC2)n1	Cav32 inh -4.95, CYP2C19 inhib 82.1, CYP2C9 inhib 67.8
CCOc1ccccc1NC(=O)Cn1c(=O)n(CCC(=O)NC2CCCC2)c(=O)c2ccccc21	CYP2C9 inhib 74
COc1ccc(CCNC(=O)c2nnc(Cc3c(F)cccc3Cl)o2)cc1OC	none
CC(C)Cn1c(=O)c2c(nc3n2CCCN3CCc2ccccc2)n(C)c1=O	CYP2C19 inhib 85.4, CYP2C9 inhib 93.0
O=C(CSc1nnnn1-c1ccccc1)Nc1ccc(N2CCOCC2)c(Cl)c1	none
Cc1cccc(OCc2nnc3n2CCCCC3)c1	none
CCCOc1cccc(C(=O)Nc2cc(NC(=O)c3ccco3)ccc2OC)c1	Cav32 inh -6.4, CYP2C19 inhib 71
Cc1noc(/C=C/c2ccco2)c1S(=O)(=O)N1CCC(C(=O)N2c3ccccc3CC2C)CC1 (stereo unspecified)	CYP2C9 inhib 69.9 (no result: Cav32 inh)
COc1ccc2cc3c(N)nn(C(=O)C4CCC(C(C)(C)C)CC4)c3nc2c1 (stereo unspecified)	none (no result: PTK2B oligo ant, CYP2C19 inhib, CYP2C9 act, CYP2C9 inhib, CYP2C19 activ)
C=CCNC(=O)c1ccc(CNS(=O)(=O)c2ccc(NC(C)=O)cc2)cc1	CYP2C9 inhib 57
CCOC(=O)c1cnc(SCc2nc(N)nc(Nc3ccc(F)cc3)n2)nc1N	CYP2C19 inhib 72.4, CYP2C9 inhib 66.1
Nc1nc(Cl)cc(Sc2ccc3ccccc3c2)n1	none
O=S(=O)(c1ccc(Br)s1)N1CCC(Cc2ccccc2)CC1	CYP2C9 inhib 55.6
c1ccc(-n2nnnc2-n2nnc3ccccc32)cc1	CYP2C19 inhib 93.9
O=S1(=O)CC(O)C(N2CCC(c3ccccc3)CC2)C1 (stereo unspecified)	none
CC(C)(C)C1=Nn2c(nnc2-c2ccccc2F)SC1	CYP2C19 inhib 78.4
O=C(N[C@@H](Cc1ccccc1)C(=O)O)c1ccncc1	none (no result: PTK2B oligo ant, CYP2C19 inhib, CYP2C9 act, CYP2C9 inhib, CYP2C19 activ)
O=C1NC(c2cn(-c3ccccc3)nc2-c2cccs2)C(C(=O)c2cccnc2)C(O)(C(F)(F)F)N1 (stereo unspecified)	none
CCOC(=O)CSC1=C(C#N)C(c2ccc(C)cc2)C2=C(CCCC2=O)N1 (stereo unspecified)	CYP2C9 inhib 77.8
C=CCNC(=O)CN(c1cccc(Br)c1)S(C)(=O)=O	none
O=C(NCC1CCCO1)c1csc2c1CCCC2 (stereo unspecified)	none
